Laboratory results reported in PubChem BioAssay AID624168 (Sanford-Burnham Center for Chemical Genomics, 2012).
About 800 (0.22%) of roughly 360,000 compounds were called active. The entries come from a sample that favours actives as a whole. A number with no mark means an inactive call.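 How the source made its calls: active means activation of at least 8% versus controls, or a plate z-score of at least 8; inactive means the rest.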

experiment: activators of alpha-DG glycosylation, primary screen, uHTS, Pro5-aDG cells, AlphaScreen (AID 624168); settings: alpha-DG glycosylation AlphaScreen (IIH6), at 10 µM, active compounds read high; 0% Pro5, 100% B10-LARGE cell signal unless noted;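 further: Pro5 are CHO cells carrying HIG-tagged alpha-DG that lacks glycosylation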

Row | Compound | activation
1 | Cc1ccc(C2CN(C)CC2C(=O)c2ccc(F)cc2)cc1 (stereo not given) | 0% [setting not given]
2 | COc1cc(C(=O)N2Cc3ccc(Br)cc3-n3nncc3C2)cc(OC)c1OC | -0.2%
3 | COC(=O)C1=C(c2ccc(F)cc2OCc2ccccc2)C[C@@H]2CC[C@H]1N2C(=O)NCc1ccc(Cl)cc1 | 0.6%
4 | CNCC(O)c1cc(F)c(OCc2ccccc2)c(OCc2ccccc2)c1F (stereo not given) | 7.7% (active)
5 | Cc1nc2ccccn2c1P(=S)(N1CCCCC1)N1CCCCC1 | -0.2% [setting not given]
